From PubChem BioAssay AID1159580 (chemical genetic matrix, 2015)
In all, about 5,500 compounds went through this assay and about 2,000 (36%) were called active. About 18% were inconclusive and are not listed. Cut-off read from the data, not from the text of the source: active = normalized growth mostly below about 0.91 (no sharp cut-off); inconclusive = no clear call, values can overlap the other calls; inactive = mostly above about 0.92. The list shows a part of the results.

Assay: chemical genetic growth profiling, strain panel (AID 1159580);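 note: tested at 20 µM; growth read once vehicle control cultures reached saturation at 30 °C; 1 = growth at the plate median or of vehicle wells; lower values mean less growth of the strain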
Settings: growth OD
[1] = S. cerevisiae deletion strains, locus YAL013W, strain DEP1, stronger effect = lower value
[2] = S. cerevisiae deletion strains, locus YBR021W, strain FUR4, stronger effect = lower value
[3] = S. cerevisiae deletion strains, locus YBR229C, strain ROT2, stronger effect = lower value
[4] = S. cerevisiae deletion strains, locus YCL029C, strain bik1, stronger effect = lower value
[5] = S. cerevisiae deletion strains, locus YDL035C, strain GPR1, stronger effect = lower value
[6] = S. cerevisiae deletion strains, locus YDL074C, strain BRE1, stronger effect = lower value
[7] = S. cerevisiae deletion strains, locus YDL101C, strain DUN1, stronger effect = lower value
[8] = S. cerevisiae deletion strains, locus YDL134C, strain PPH21, stronger effect = lower value
[9] = S. cerevisiae deletion strains, locus YDL185W, strain tfp1, stronger effect = lower value
[10] = S. cerevisiae deletion strains, locus YDL192W, strain arf1, stronger effect = lower value
[11] = S. cerevisiae deletion strains, locus YDR101C, strain arx1, stronger effect = lower value
[12] = S. cerevisiae deletion strains, locus YDR150W, strain NUM1, stronger effect = lower value
[13] = S. cerevisiae deletion strains, locus YDR162C, strain NBP2, stronger effect = lower value
[14] = S. cerevisiae deletion strains, locus YDR318W, strain mcm21, stronger effect = lower value
[15] = S. cerevisiae deletion strains, locus YDR388W, stronger effect = lower value
[16] = S. cerevisiae deletion strains, locus YDR502C, strain sam2, stronger effect = lower value
[17] = S. cerevisiae deletion strains, locus YEL061C, strain CIN8, stronger effect = lower value
[18] = S. cerevisiae deletion strains, locus YER110C, stronger effect = lower value
[19] = S. cerevisiae deletion strains, locus YER155C, strain BEM2, stronger effect = lower value
[20] = S. cerevisiae deletion strains, locus YER167W, strain BCK2, stronger effect = lower value
[21] = S. cerevisiae deletion strains, locus YGL078C, strain dbp3, stronger effect = lower value
[22] = S. cerevisiae deletion strains, locus YGL086W, strain mad1, stronger effect = lower value
[23] = S. cerevisiae deletion strains, locus YGL248W, strain PDE1, stronger effect = lower value
[24] = S. cerevisiae deletion strains, locus YGR135W, strain pre9, stronger effect = lower value
[25] = S. cerevisiae deletion strains, locus YGR252W, strain gcn5, stronger effect = lower value
[26] = S. cerevisiae deletion strains, locus YHR030C, strain SLT2, stronger effect = lower value
[27] = S. cerevisiae deletion strains, locus YHR079C, strain IRE1 (second series), stronger effect = lower value
[28] = S. cerevisiae deletion strains, locus YHR094C, strain hxt1, stronger effect = lower value
[29] = S. cerevisiae deletion strains, locus YHR129C, strain ARP1, stronger effect = lower value
[30] = S. cerevisiae deletion strains, locus YHR200W, strain rpn10, stronger effect = lower value
[31] = S. cerevisiae deletion strains, locus YIL066C, strain RNR3, stronger effect = lower value
[32] = S. cerevisiae deletion strains, locus YIL073C, strain SPO22, stronger effect = lower value
[33] = S. cerevisiae deletion strains, locus YIL125W, strain kgd1, stronger effect = lower value
[34] = S. cerevisiae deletion strains, locus YIR030C, strain dcg1, stronger effect = lower value
[35] = S. cerevisiae deletion strains, locus YJL095W, strain BCK1, stronger effect = lower value
[36] = S. cerevisiae deletion strains, locus YJL134W, strain LCB3, stronger effect = lower value
[37] = S. cerevisiae deletion strains, locus YJL168C, strain set2, stronger effect = lower value
[38] = S. cerevisiae deletion strains, locus YJL187C, strain SWE1 (second series), stronger effect = lower value
[39] = S. cerevisiae deletion strains, locus YJR043C, strain POL32, stronger effect = lower value
[40] = S. cerevisiae deletion strains, locus YJR075W, strain HOC1, stronger effect = lower value
[41] = S. cerevisiae deletion strains, locus YKL009W, strain mrt4, stronger effect = lower value
[42] = S. cerevisiae deletion strains, locus YKL068W, stronger effect = lower value
[43] = S. cerevisiae deletion strains, locus YKL085W, strain MDH1 (second series), stronger effect = lower value
[44] = S. cerevisiae deletion strains, locus YKL085W, strain MDH1, stronger effect = lower value
[45] = S. cerevisiae deletion strains, locus YKL190W, strain CNB1, stronger effect = lower value
[46] = S. cerevisiae deletion strains, locus YKR001C, strain vps1, stronger effect = lower value
[47] = S. cerevisiae deletion strains, locus YLR039C, strain RIC1, stronger effect = lower value
[48] = S. cerevisiae deletion strains, locus YLR058C, strain SHM2, stronger effect = lower value
[49] = S. cerevisiae deletion strains, locus YLR102C, strain apc9, stronger effect = lower value
[50] = S. cerevisiae deletion strains, locus YLR268W, strain sec22, stronger effect = lower value
[51] = S. cerevisiae deletion strains, locus YLR330W, strain CHS5, stronger effect = lower value
[52] = S. cerevisiae deletion strains, locus YLR371W, strain rom2, stronger effect = lower value
[53] = S. cerevisiae deletion strains, locus YLR418C, strain cdc73, stronger effect = lower value
[54] = S. cerevisiae deletion strains, locus YML016C, strain PPZ1, stronger effect = lower value
[55] = S. cerevisiae deletion strains, locus YML032C, strain rad52, stronger effect = lower value
[56] = S. cerevisiae deletion strains, locus YML124C, strain tub3, stronger effect = lower value
[57] = S. cerevisiae deletion strains, locus YMR078C, strain ctf18, stronger effect = lower value
[58] = S. cerevisiae deletion strains, locus YMR223W, strain ubp8, stronger effect = lower value
[59] = S. cerevisiae deletion strains, locus YMR263W, strain SAP30, stronger effect = lower value
[60] = S. cerevisiae deletion strains, locus YMR307W, strain GAS1, stronger effect = lower value
[61] = S. cerevisiae deletion strains, locus YNL067W, strain RPL9B, stronger effect = lower value
[62] = S. cerevisiae deletion strains, locus YNL153C, strain GIM3, stronger effect = lower value
[63] = S. cerevisiae deletion strains, locus YNL233W, strain BNI4, stronger effect = lower value
[64] = S. cerevisiae deletion strains, locus YNL250W, strain rad50, stronger effect = lower value
[65] = S. cerevisiae deletion strains, locus YNL271C, strain bni1, stronger effect = lower value
[66] = S. cerevisiae deletion strains, locus YNL298W, strain CLA4, stronger effect = lower value
[67] = S. cerevisiae deletion strains, locus YNL307C, strain MCK1, stronger effect = lower value
[68] = S. cerevisiae deletion strains, locus YNR052C, strain pop2, stronger effect = lower value
[69] = S. cerevisiae deletion strains, locus YOL012C, strain htz1
[70] = S. cerevisiae deletion strains, locus YOL147C, strain pex11, stronger effect = lower value
[71] = S. cerevisiae deletion strains, locus YOR061W, strain CKA2, stronger effect = lower value
[72] = S. cerevisiae deletion strains, locus YOR069W, strain VPS5, stronger effect = lower value
[73] = S. cerevisiae deletion strains, locus YOR136W, strain idh2, stronger effect = lower value
[74] = S. cerevisiae deletion strains, locus YOR144C, strain elg1, stronger effect = lower value
[75] = S. cerevisiae deletion strains, locus YOR184W, strain ser1, stronger effect = lower value
[76] = S. cerevisiae deletion strains, locus YOR316C, strain cot1, stronger effect = lower value
[77] = S. cerevisiae deletion strains, locus YPR119W, strain clb2, stronger effect = lower value
[78] = S. cerevisiae deletion strains, locus YPR141C, strain kar3, stronger effect = lower value
[79] = S. cerevisiae deletion strains, locus YPR163C, strain tif3, stronger effect = lower value
[80] = S. cerevisiae deletion strains, locus YPR167C, strain met16, stronger effect = lower value
[81] = S. cerevisiae deletion strains, strain wtn01, stronger effect = lower value
[82] = S. cerevisiae strains, strain wild type, stronger effect = lower value
[83] = S. cerevisiae deletion strains, locus YLR262C, strain YPT6, stronger effect = lower value
[84] = S. cerevisiae deletion strains, locus YNL322C, strain KRE1, stronger effect = lower value

Measured: normalized growth

CC(=O)O[C@H]1CC[C@]2(C)C3CC[C@@]4(C)C(CC5O[C@@]6(CCC(C)CO6)[C@@H](C)C54)C3CC[C@H]2C1 (some centres undefined)
inactive: [1] 0.995 | [2] 1 | [3] 0.986 | [4] 0.98 | [5] 1.02 | [6] 1.01 | [7] 0.98 | [8] 0.988 | [9] 0.972 | [10] 0.987 | [11] 0.983 | [12] 1 | [13] 1.02 | [14] 0.975 | [15] 0.973 | [16] 0.974 | [17] 0.997 | [18] 0.976 | [19] 0.984 | [20] 0.995 | [21] 0.971 | [22] 0.988 | [23] 0.984 | [24] 0.948 | [25] 0.92 | [26] 0.978 | [27] 0.977 | [28] 0.969 | [29] 0.991 | [30] 0.973 | [31] 0.993 | [32] 0.985 | [33] 0.982 | [34] 0.975 | [35] 0.977 | [36] 0.987 | [37] 0.979 | [38] 0.977 | [39] 1.02 | [40] 0.983 | [41] 1.04 | [42] 0.979 | [43] 1.01 | [44] 1.01 | [45] 0.999 | [46] 0.971 | [47] 1.07 | [48] 0.989 | [49] 0.979 | [50] 0.987 | [51] 0.986 | [52] 0.991 | [53] 0.976 | [54] 0.989 | [55] 0.977 | [56] 0.994 | [57] 0.969 | [58] 0.969 | [59] 0.991 | [60] 1.09 | [61] 0.983 | [62] 0.977 | [63] 1.01 | [64] 0.965 | [65] 0.982 | [66] 0.971 | [67] 0.982 | [68] 0.953 | S. cerevisiae deletion strains, locus YOL006C, strain TOP1, stronger effect = lower value 1.06 | [69] 1.12 | [70] 0.98 | [71] 1 | [72] 0.98 | [73] 0.968 | [74] 0.972 | [75] 1.02 | [76] 0.977 | [77] 0.968 | [78] 0.974 | [79] 0.977 | [80] 0.979 | [81] 1 | [82] 1.02

CC(=O)OCC(=O)[C@@]1(O)CCC2C3CC[C@@H]4C[C@H](OC(C)=O)CC[C@]4(C)C3C(=O)C[C@@]21C (some centres undefined)
inactive: [2] 0.972 | [3] 0.997 | [4] 1.03 | [5] 0.989 | [6] 0.993 | [7] 1.01 | [9] 1.02 | [10] 1.01 | [11] 1.01 | [12] 0.994 | [13] 0.987 | [14] 1 | [15] 1.01 | [16] 1 | [17] 0.971 | [18] 1.01 | [19] 0.994 | [20] 0.961 | [21] 1 | [22] 1.01 | [23] 1.01 | [24] 1 | [25] 0.991 | [26] 1 | [27] 1.01 | [28] 1.01 | [29] 0.996 | [30] 1.02 | [31] 1 | [32] 1.05 | [33] 1 | [34] 0.999 | [35] 1 | [36] 1 | [37] 1.01 | [38] 0.999 | [39] 0.995 | [41] 0.988 | [42] 1.01 | [43] 1.01 | [44] 1.01 | [45] 0.997 | [46] 1.01 | [47] 1.02 | [48] 0.993 | [49] 1.01 | [83] 1.03 | [50] 1.03 | [51] 1 | S. cerevisiae deletion strains, locus YLR342W, strain FKS1 (second series), stronger effect = lower value 1.01 | [52] 1 | [53] 1.01 | [54] 1.01 | [55] 1 | [56] 1.01 | [57] 1.02 | [58] 1.02 | [59] 0.995 | [60] 0.99 | [61] 1 | [62] 1 | [63] 0.995 | [64] 1.02 | [65] 1.01 | [66] 1.01 | [67] 1.02 | [84] 0.998 | [68] 1.01 | [69] 1 | [70] 1.01 | [71] 1.01 | [72] 0.996 | [73] 1.02 | [74] 1.02 | [75] 1.01 | [76] 1.01 | [77] 1 | [78] 1.02 | [79] 1.02 | [80] 1.02 | [81] 1.02 | [82] 0.986

CC(=O)NC(=O)/C(C#N)=C/N1CCN(Cc2ccccc2)CC1
inactive: [1] 0.987 | [3] 0.989 | [7] 1.01 | [8] 1.01 | [12] 0.969 | [17] 0.996 | S. cerevisiae deletion strains, locus YGR078C, strain PAC10, stronger effect = lower value 0.994 | [26] 0.947 | S. cerevisiae deletion strains, locus YHR087W, strain rtc3, stronger effect = lower value 0.994 | [39] 0.976 | [40] 1.01 | [45] 1 | [47] 1.01 | S. cerevisiae deletion strains, locus YLR058C, strain SHM2 (second series), stronger effect = lower value 0.988 | S. cerevisiae deletion strains, locus YLR085C, strain ARP6, stronger effect = lower value 1.07 | [83] 0.982 | S. cerevisiae deletion strains, locus YML094W, strain GIM5, stronger effect = lower value 1.01 | S. cerevisiae deletion strains, locus YMR219W, strain ESC1, stronger effect = lower value 1 | [59] 0.997 | [60] 1.11 | S. cerevisiae deletion strains, locus YNL128W, strain TEP1, stronger effect = lower value 0.981 | [62] 0.977 | S. cerevisiae deletion strains, locus YNL298W, strain CLA4 (second series), stronger effect = lower value 0.95 | [84] 0.991 | S. cerevisiae deletion strains, locus YNR030W, strain Alg12, stronger effect = lower value 0.987 | S. cerevisiae deletion strains, locus YPL055C, strain LGE1, stronger effect = lower value 1.05 | S. cerevisiae deletion strains, locus YPL241C, strain CIN2, stronger effect = lower value 0.989 | S. cerevisiae deletion strains, locus YPR135W, strain CTF4, stronger effect = lower value 0.886 | [82] 0.974
